# According to PubChem BioAssay AID540333 (Southern Research Specialized Biocontainment Screening …, 2011):
# Among all 10,000 compounds or so, about 320 (3.2%) were called active. The sample holds actives, similar compounds and a random draw of the others, so the mix is not that of the screen. A number with no mark means an inactive call. Rule as the data show it: active = CPE inhibition mostly above about 9.1% (no sharp cut-off); inactive = mostly below about 7.2%.
# Test: Dengue virus cytopathic effect inhibitors, cell-based, CPE readout, HTS (AID 540333)
# Details: Dengue virus CPE inhibition in host cells, at 20 µM; hits give high values
row,SMILES,CPE inhibition
1,O=C(CSc1nc2ccccc2n1S(=O)(=O)c1cccc([N+](=O)[O-])c1)NCc1cccs1,0.11%
2,CCCCOC(=O)c1ccc(NC(c2ccc(C)cc2)P(=O)(OC)OC)cc1 (stereo unspecified),41.4% (active)
3,O=C(OCC(=O)N1CCCCC1)c1cc(NS(=O)(=O)c2ccc(Cl)c([N+](=O)[O-])c2)ccc1O,0.48%
4,COc1ccc(O)c(C(=O)c2cc(C(=O)NCCc3ccccc3)c(=O)n(CCc3ccccc3)c2)c1,15.6% (active)
5,C/C(=N\NC(=O)c1cccc(S(=O)(=O)Nc2ccccc2Cl)c1)c1ccco1,inactive
6,CCOc1ccc(C(=O)Nc2ccc(-c3nc4ccccc4[nH]3)cc2)cc1[N+](=O)[O-],8.47% (active)
7,Cc1cc(C)c(-c2csc(NC(=O)c3n[nH]c(=O)c4ccccc34)n2)c(C)c1,2.35%
8,Cc1ccc(-c2csc3nc(SCC(N)=O)n(Cc4ccccc4)c(=O)c23)cc1,12% (active)
9,Cc1ccc(C(C(=O)NC2CCCCC2)N(Cc2ccccc2)C(=O)Cc2c[nH]c3ccccc23)o1 (stereo unspecified),24.2% (active)
10,COc1ccc(C2CC(c3ccccc3)=NN2C(=O)CSc2ncccn2)cc1 (stereo unspecified),0.205%
11,O=C(NC1CCCC1)C(NS(=O)(=O)c1ccc(Br)s1)c1ccccc1 (stereo unspecified),0.805%
12,Cc1ccc(C(c2nnnn2C2CCCC2)N2CCc3ccccc32)cc1 (stereo unspecified),18.1% (active)
13,Cc1ccc(-c2cc3nc(-c4ccc(Br)cc4)cc(N)n3n2)cc1,8.6%
14,Cc1ccc(S(=O)(=O)Nc2cccc3c2CCCC3)cc1,0.255%
15,Cc1ccc(NC(=O)C(OC(=O)c2cc(C)oc2C)c2ccccc2)cc1 (stereo unspecified),18.4% (active)
16,Cc1cc(C)c2[nH]c(=O)c(CN(Cc3cccs3)C(=S)NCc3ccco3)cc2c1,4.37%
17,Cc1cccc(C)c1NC1=C(Cl)C(=O)OC1OC(C)C (stereo unspecified),inactive
18,CCOc1ccccc1N(CC(=O)Nc1ccc(S(=O)(=O)N2CCOCC2)cc1)S(=O)(=O)c1ccc(Cl)cc1,0.98%
19,COC(=O)CN1C(c2cccc(Cl)c2)=Nc2ccc(Cl)cc2C1c1ccccc1 (stereo unspecified),14.1% (active)
20,Cc1cccn2c(=O)c(/C=C(\C#N)C(=O)NCc3ccco3)c(N3CCC(C(N)=O)CC3)nc12,0.26%
21,Cc1ccc(-n2c(SCC(=O)N/N=C/c3ccc(C)s3)nnc2-c2ccccc2)cc1,6.83%
22,O=C(COC(=O)Cc1c[nH]c2ccccc12)Nc1cccc2ccccc12,0.635%
23,CN(CC(=O)Nc1ccc(C#N)cc1)CC(=O)Nc1ccc(N2CCOCC2)cc1,0.525%

row,SMILES,CPE inhibition
1,CCOC(=O)CC1C(=O)NCCN1C(=S)Nc1ccccc1 (stereo unspecified),0.585%
2,O=C1CN(C(=O)CSc2nnc3ccccn23)c2ccccc2N1,0.845%
3,Cc1ccccc1NC(=O)C(=O)NC(C)CCc1ccccc1 (stereo unspecified),inactive
4,CCn1cc([N+](=O)[O-])c(C(=O)N2N=C(c3ccc(OC)cc3OC)CC2c2ccccc2O)n1 (stereo unspecified),0.7%
5,Cc1c(C)c2ccc(OS(C)(=O)=O)cc2oc1=O,0.305%
6,COc1ccc2c(c1)[C@H]1[C@H](CO2)[C@H](c2ccccc2)[C@]2(C)C(=O)Nc3cc(Cl)ccc3C(=O)N12,11%
7,Cn1cnnc1SCC(=O)Nc1cc(S(=O)(=O)N2CCCCCC2)ccc1Cl,inactive
8,CC(Sc1nnc(-c2ccccc2)c(-c2ccccc2)n1)C(=O)Nc1ncc(Cl)cc1Cl (stereo unspecified),0.725%
9,O=C(/C=C/c1cccc(Cl)c1)NCc1ccncc1,0.12%
10,CN(Cc1cccc(Cl)c1Cl)C(=O)c1ccc(NC(=O)CC#N)cc1,inactive
11,O=C(Nc1cc(S(=O)(=O)Nc2ccc(Cl)cc2)ccc1N1CCCCC1)c1ccc(F)cc1Cl,inactive
12,COCCNC(=S)N1CCc2cc(OC)c(OC)cc2C1COc1ccc(C(C)C)cc1 (stereo unspecified),15.5% (active)
13,CCOC(=O)C1C(C(=O)OCC)C1(c1ccccc1)c1ccccc1 (stereo unspecified),0.545%
14,Cc1ccc(NC(=O)c2cncc(Br)c2)cc1S(=O)(=O)N(C)C,inactive
15,N#Cc1ccc(C(=O)Nc2cc(S(=O)(=O)Nc3ccc(Cl)cc3)ccc2N2CCCCC2)cc1,7.53% (active)
16,Cc1ccc(Nc2nnc(SC(C)C(=O)Nc3c(C)n(C)n(-c4ccccc4)c3=O)s2)cc1 (stereo unspecified),inactive
17,COc1ccc(N=C2SC(CC(=O)Nc3ccccc3OC)C(=O)N2Cc2ccco2)cc1 (stereo unspecified),1.94%
18,CC(C)c1ccc(NC(=O)COc2ccc(F)cc2C(=O)c2cnn(-c3ccccc3)c2)cc1,1.51%
19,COc1ccc(NC(=O)COC(=O)CNS(=O)(=O)c2ccc(F)c(F)c2F)cc1OC,inactive
20,O=C(Cc1c[nH]c2ccccc12)NNC(=O)c1ccccc1,0.335%
21,CCCOC(=O)c1ccc(NC(=O)c2cc(Cl)ccc2OC)cc1,0.345%
22,Cc1ccc(-c2csc(NC(CO)c3nc4ccccc4n3CCOCCO)n2)cc1 (stereo unspecified),0.615%
23,CC(=O)N1CCC2(CC1)CC(=O)c1cc(Cl)ccc1O2,inactive

row,SMILES,CPE inhibition
1,CN(C)S(=O)(=O)c1ccc(NCC2COc3ccccc3O2)c([N+](=O)[O-])c1 (stereo unspecified),0.57%
2,Cn1nccc1C(=O)Nc1ccn(C23CC4CC(CC(C4)C2)C3)n1,1.19%
3,Cc1ccc(N/N=C(\C#N)C(N)=S)c(C)c1,4.94%
4,N#Cc1ccc(NC(=O)COC(=O)CCNS(=O)(=O)c2ccccc2)cc1,inactive
5,CCCCCCCNC(=O)C1(CC2CC(c3cccc(Br)c3)=NO2)CCN(C(=O)C2(C)CC2)CC1 (stereo unspecified),2.1%
6,CCOc1ccc(-c2cn(-c3cccc(SC)c3)c(=O)[nH]2)cc1,0.42%
7,Cc1nn(Cc2ccc(C(=O)N3N=C(C(F)F)CC3(O)C(F)F)o2)c(C)c1[N+](=O)[O-] (stereo unspecified),0.095%
8,COc1ccc(CC(=O)Nc2cc3oc4ccccc4c3cc2OC)cc1,0.095%
9,Cc1cccc([C@@H]2[C@@H]3C(=O)N(Cc4ccccc4)C(=O)[C@@H]3[C@]3(Cc4ccccc4)C(=O)N(c4ccccc4)C(=O)N23)c1,0.915%
10,CNC(=S)N(Cc1cccs1)Cc1cc2cc(OC)ccc2[nH]c1=O,inactive
11,CCN(CC)S(=O)(=O)c1ccc(NS(=O)(=O)c2ccc(O)c([N+](=O)[O-])c2)cc1,0.085%
12,O=C(Nc1cc(S(=O)(=O)N2CCCC2)ccc1OCC(F)(F)F)c1ccc(F)cc1,inactive
13,O=S(=O)(c1ccccc1)N1CCN(C(=S)Nc2ccc(F)cc2)CC1,1.81%
14,N#Cc1c(-c2ccc(Cl)cc2)c(C#N)c(=O)n(N)c1N,0.43%
15,COc1ccc(/C(O)=C2/C(=O)C(=O)N(CCCN(C)C)C2c2cccc(Cl)c2)cc1OC (stereo unspecified),0.13%
16,NNc1nc(-c2ccccc2)nc2sc3c(c12)CCCC3,inactive
17,CCOC(=O)C(=CNc1cc(C)ccn1)C(=O)OCC,inactive
18,Cc1cc(C)cc(NC(=O)C(c2ccccc2)N2CCCC2)c1 (stereo unspecified),0.92%
19,O=C(CSCc1ccc([N+](=O)[O-])cc1)NC1CC1,2.12%
20,COc1ccc(CC(=O)NNc2ncnc3c2cnn3C)cc1,inactive
21,C#CCN(C(=O)Nc1ccccc1)c1ccccc1,inactive
22,COc1ccc(/C=C(\C#N)C(=O)OCC(=O)Nc2c(C)cccc2C)cc1,inactive
23,CN(C)c1ccc(-c2nc3ccccn3c2/N=C/c2ccc(Br)cc2)cc1,14.2% (active)

row,SMILES,CPE inhibition
1,S=C(NCCc1ccccc1)NC1CC1,inactive
2,Cc1ccc(NC(=S)NCC(C)C)cc1,inactive
3,O=C(CSc1nnc(-c2ccncc2)o1)NCc1ccccc1Cl,inactive
4,CC(C)CCNC(=O)c1onc(CSc2ccccn2)c1C(=O)NCCC(C)C,25.9% (active)
5,COc1ccc(-n2c(CNc3ccc(C)cc3)nnc2SCc2ccccc2)cc1,13.1% (active)
6,Cc1cccc(NCCC#N)c1,inactive
7,CCCn1c(C(C)Nc2nc(-c3ccc(Cl)c([N+](=O)[O-])c3)cs2)nc2ccccc21 (stereo unspecified),29.9% (active)
8,Fc1ccc2nc(Nc3nc4cc5c(cc4s3)OCCO5)sc2c1,9.35% (active)
9,c1ccc(-c2csc3ncnc(NCC4COc5ccccc5O4)c23)cc1 (stereo unspecified),6.15%
10,Cc1ccc(/C=N/NS(=O)(=O)c2ccc([N+](=O)[O-])cc2)o1,inactive
11,COc1ccc(CC(=O)Oc2cc(C)[nH]c(=O)c2[N+](=O)[O-])cc1,inactive
12,COc1cc(OC)cc(-c2c(-c3cccs3)c3cc(-c4ccc5[nH]ccc5c4)ccc3n2C)c1,4.79%
13,O=C(NCc1nnc(SCc2ccccc2)n1-c1ccc(F)cc1)C12CC3CC(CC(C3)C1)C2,15.9% (active)
14,CC1=C(C#N)C(c2ccccc2)C2=C(N1)c1ccccc1C2=O (stereo unspecified),1.29%
15,COc1ccc(NC(=O)Nc2cccc([N+](=O)[O-])c2)cc1Cl,0.865%
16,CN1CCN(C(=O)c2cnn3c(C(F)(F)F)cc(-c4cccs4)nc23)CC1,inactive
17,Cn1cccc1CC(=O)N/N=C/C=C/c1ccccc1,0.02%
18,CCCCn1c(SCc2nc3ccccc3s2)nc2ccccc2c1=O,inactive
19,Cc1cc(C)nc(NC(=NCCc2c[nH]c3ccccc23)NC(=O)Nc2ccc(Cl)cc2)n1,4.91%
20,Cc1ccc(S(=O)(=O)N2CCN(C(C(=O)Nc3ccc(F)cc3)c3ccccc3)CC2)cc1 (stereo unspecified),1.1%
21,COC(=O)c1c(NC(=O)CN2CCC3(O)CCCCC3C2c2ccc(F)cc2)sc(C)c1C (stereo unspecified),27.5% (active)
22,CC(NC(=O)/C=C/c1cnc2ccccc2n1)C12CC3CC(CC(C3)C1)C2 (stereo unspecified),12.8% (active)
